# Laboratory results published in the supplement of paper PMC8728848.
# The entries come from a sample that favours the strongest signals as a whole.
# Assays:
# Experiment in all cases: glycan array binding signal (z-score within array); higher = stronger binding
# Settings in all cases: glycan notation: IUPAC condensed, linker removed
# [1] = target: Fuc(a1-2)Gal(b1-4)GlcNAc(b1-3)Gal(b1-4)GlcNAc
# Method in brief: (§1)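 Columns mapping to the same glycan were averaged after glycan names were converted to IUPAC-condensed notation. The data come from 3228 arrays in the Consortium for Functional Glycomics database, limited to those with an available protein sequence. Binding is reported as a within-array Z-score averaged across arrays of one protein sequence and across linkers.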
# [2] = target: Fuc(a1-2)Gal(b1-4)GlcNAc(b1-3)Gal(b1-4)GlcNAc(b1-3)Gal(b1-4)GlcNAc
# Method in brief: as §1
# [3] = target: Fuc(a1-2)[Gal(a1-3)]Gal
# Method in brief: as §1
# [4] = target: Fuc(a1-3)[Gal(b1-4)]GlcNAc(b1-3)Gal(b1-3)[Fuc(a1-4)]GlcNAc
# Method in brief: as §1
# [5] = target: Fuc(a1-3)[GalNAc(b1-4)]GlcNAc
# Method in brief: as §1
# [6] = target: Gal(a1-3)Gal(b1-4)Glc
# Method in brief: as §1
# [7] = target: Gal(a1-3)GalNAc
# Method in brief: as §1
# [8] = target: Gal(b1-3)GalNAc(b1-4)[Neu5Ac(a2-3)]Gal(b1-4)Glc
# Method in brief: as §1
# [9] = target: Gal(b1-4)GlcNAc(b1-6)GalNAc
# Method in brief: as §1
# [10] = target: Gal3S(b1-3)GlcNAc
# Method in brief: as §1
# [11] = target: GalNAc(b1-3)Gal(a1-4)Gal(b1-4)GlcNAc
# Method in brief: as §1
# [12] = target: GlcNAc(b1-3)Gal(b1-3)GalNAc
# Method in brief: as §1
# [13] = target: GlcNAc(b1-3)Gal(b1-4)GlcNAc
# Method in brief: as §1
# [14] = target: GlcNAc(b1-3)[GlcNAc(b1-4)][GlcNAc(b1-6)]GlcNAc
# Method in brief: as §1
# [15] = target: Kdn(a2-3)Gal(b1-3)GlcNAc
# Method in brief: as §1
# [16] = target: Man(a1-2)Man(a1-3)[Man(a1-2)Man(a1-6)]Man
# Method in brief: as §1
# [17] = target: Man(a1-2)Man(a1-3)[Man(a1-2)Man(a1-6)]Man(a1-6)[Man(a1-2)Man(a1-2)Man(a1-3)]Man(b1-4)GlcNAc(b1-4)GlcNAc
# Method in brief: as §1
# [18] = target: Man(a1-3)[Man(a1-6)]Man(a1-6)[Man(a1-3)]Man(b1-4)GlcNAc(b1-4)GlcNAc
# Method in brief: as §1
# [19] = target: Man(a1-3)[Man(a1-6)]Man(b1-4)GlcNAc(b1-4)GlcNAc
# Method in brief: as §1
# [20] = target: Neu5Ac(a2-3)Gal(b1-3)GalNAc(b1-4)[Neu5Ac(a2-3)]Gal(b1-4)Glc
# Method in brief: as §1
# [21] = target: Neu5Ac(a2-3)[Neu5Ac(a2-6)]GalNAc
# Method in brief: as §1
# [22] = target: Neu5Ac(a2-6)GalNAc
# Method in brief: as §1
# [23] = target: Neu5Ac(a2-8)Neu5Ac(a2-8)Neu5Ac
# Method in brief: as §1
# [24] = target: Neu5Ac(a2-8)Neu5Ac(a2-8)Neu5Ac(a2-3)[GalNAc(b1-4)]Gal(b1-4)Glc
# Method in brief: as §1
# [25] = target: Neu5Ac(a2-8)Neu5Ac(a2-8)Neu5Ac(a2-8)Neu5Ac(a2-3)[GalNAc(b1-4)]Gal(b1-4)Glc
# Method in brief: as §1
# [26] = target: Neu5Gc(a2-3)Gal(b1-4)GlcNAc
# Method in brief: as §1
binder,measurement,setting,value
SrpA (Streptococcus sanguis) (protein) SSKSESTVNSQSASSETNRSSTNNGSTSSSSETARVRKRRATDTTPPTITVPSDIIAYRGEEFEFYFEITDDSGQVKNIELSTFGKPLGLNWLEYSEDNFNVPGNATSDNPLRVRVHGTVPLNEPIPADKNRAQFTRTIRAWDAAGNVSSNITFVIKYRAQTDKYNPADPTITYVDRLSSLSPSEKNAVEAAVRAANPQIPAAARITVSANGTVTITYPDSSTDTITANRVVKDLASSRSALT,glycan array binding signal (z-score),[1],-0.109
same,glycan array binding signal (z-score),[2],2.25
same,glycan array binding signal (z-score),[3],0.762
same,glycan array binding signal (z-score),[4],-0.157
same,glycan array binding signal (z-score),[5],-0.159
same,glycan array binding signal (z-score),[6],0.291
same,glycan array binding signal (z-score),[7],-0.317
same,glycan array binding signal (z-score),[8],-0.532
same,glycan array binding signal (z-score),[9],-0.04
same,glycan array binding signal (z-score),[10],0.646
same,glycan array binding signal (z-score),[11],-0.265
same,glycan array binding signal (z-score),[12],1.6
same,glycan array binding signal (z-score),[13],-0.543
same,glycan array binding signal (z-score),[14],-0.657
same,glycan array binding signal (z-score),[15],0.272
same,glycan array binding signal (z-score),[16],-0.848
same,glycan array binding signal (z-score),[17],-0.332
same,glycan array binding signal (z-score),[18],1.57
same,glycan array binding signal (z-score),[19],-0.474
same,glycan array binding signal (z-score),[20],-0.383
same,glycan array binding signal (z-score),[21],-0.566
same,glycan array binding signal (z-score),[22],5.01
same,glycan array binding signal (z-score),[23],-0.629
same,glycan array binding signal (z-score),[24],-0.901
same,glycan array binding signal (z-score),[25],2.24
same,glycan array binding signal (z-score),[26],-0.45
